Compound activity deposited in PubChem BioAssay by National Center for Advancing Translational Sciences (NCATS).
Imprint erasure: qHTS Assay for Compounds that Induce Erasure of Genomic Imprints; mouse ES Peg3-LacZ reporter, beta-gal luminescence, 40 h; Potency, µM (top dose mostly 60.7 µM), actives largely listed as activators; 110,000 tested, 0.02% active
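Readout: BetaGlo luminescence (5 min, room temp) for LacZ from the normally silent maternal Peg3 allele in female Peg3LacZ-Neo ES cells. Cells 300/well, 40 h, 37C, 5% CO2. Data normalized per plate to negative controls.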
p53ts 39C kill: qHTS Screen for Compounds that Selectively Target Cancer Cells with p53 Mutations: Cytotoxicity of p53ts Cells at the Nonpermissive Temperature; H1299-p53A138V viability at 39C, ATP luminescence, 24 h; 130,000 tested, 1.5% active; Potency, µM (top dose mostly 46.1 µM), hits mostly cytotoxic; AID 902, 2007; note: nearly all actives have a fitted effect of over 55% in size
p53ts 32C tox: qHTS Screen for Compounds that Selectively Target Cancer Cells with p53 Mutations: Cytotoxicity of p53ts Cells at the Permissive Temperature; Potency, µM (highest dose often 46.1 µM), most hits filed as cytotoxic; 130,000 tested, 0.93% active; AID 924, 2007; H1299-p53A138V at 32C, ATP luminescence viability, 24 h; note: nearly all actives have a fitted effect of over 55% in size
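ATP-content luminescence (ATPlite) read-out after 24 h compound exposure at 32C in H1299-p53A138V cells (600/well). Tested up to 46 uM. Normalized to DMSO (0%) and 100 uM tamoxifen (100% killing); Hill-fit AC50.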
IkB signaling: IkB Signaling | Potency, µM (highest dose often 57.1 µM) | 110,000 tested, 0.04% active | ABC-DLBCL IkBa-CBG/CBR dual luciferase ratio, 4 h; response scale: scaled: untreated 0%, proteasome inhibitor 100%; active = well fitted curve in the direction sought with a large enough effect in the signal ratio, not every such curve was filed as active; inconclusive = small, poorly fitted or top-dose-only effect, or a change in a side signal; the % refers to the signal ratio;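 note: the direction sought is a rising ratio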
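Luminescence ratio of IκBα-fused green versus native red beetle luciferase in OCI-Ly3 cells, 4 h post-doxycycline with compound; red signal alone, scaled from basal (0%) to zero light (-100%), flagged nonspecific or cytotoxic effects.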
Of the large screens only hits and unclear results are named; the others gave an inactive call. Most compounds without a hit are left out; they make up all but 1.8% or so of the library. Unless noted, calls come from the whole dose curve; as a rule, active = well fitted curve in the direction sought with a large enough effect; inconclusive = small, poorly fitted or top-dose-only effect, or another doubt; inactive = no such curve, though single readings can be large; an effect the other way counts as inactive or inconclusive.

CN(Cc1ccccc1)C(=O)Nc1ccc2c(c1)N(C)C(=O)c1ccccc1S2	p53ts 39C kill 13µM, p53ts 32C tox inconclusive
COc1cc(OC)cc(C(=O)Nc2cc(-c3nc4ccccc4s3)ccc2OC)c1	none
Cc1cccc2c1-c1sc(C(=O)NCCCN3CCN(c4ccccc4F)CC3)cc1CO2	p53ts 39C kill 16µM, IkB signaling inconclusive
CN(C)c1ccc(/C=C2\C(=O)Nc3ccccc32)cc1	none (no result: p53ts 39C kill, p53ts 32C tox, IkB signaling)
CCOC(=O)c1ccc(NC(=O)C(CC)Sc2nncn3c2cc2oc(C)cc23)cc1 (stereo not drawn)	IkB signaling inconclusive
Cc1ccccc1NC(=O)c1ccc(Cl)c(S(=O)(=O)N2CCCCCC2)c1	p53ts 32C tox inconclusive, IkB signaling inconclusive
C[C@@H](/C=C\c1cccc(Oc2ccc(F)cc2)c1)N(O)C(N)=O	p53ts 39C kill 32µM, p53ts 32C tox 32µM, IkB signaling inconclusive
CCN(CC)c1ccc(NC(=O)c2ccc(Br)o2)cc1	p53ts 39C kill inconclusive, p53ts 32C tox 13µM
CC(C)(C)C(=O)Nc1ccc(-c2nc3ccccc3s2)cc1	p53ts 39C kill 0.316µM, p53ts 32C tox 0.316µM
C=Cc1ccc(Cn2c(C(=O)O)c(CNCCc3ccccc3)c3ccc(C)cc32)cc1	p53ts 39C kill inconclusive, IkB signaling inconclusive
CC(C)CO/N=C1/C[C@@H](O)[C@@H](O)[C@@H]2[C@@H]3C(=O)N(c4cccc(Oc5ccccc5)c4)C(=O)[C@H]3CC[C@H]12	none (no result: Imprint erasure, IkB signaling)
O=c1cc(-c2cccc(O)c2)oc2cc(O)ccc12	none
C#CCn1c(=NC(=O)c2ccc3c(c2)OCCO3)sc2cc(OC)c(OC)cc21	IkB signaling inconclusive
NCCCCCCCCCCNS(=O)(=O)c1cccc2c(Cl)cccc12	p53ts 39C kill 16µM, p53ts 32C tox 25µM, IkB signaling inconclusive
COC(=O)Cc1ccc(NC(=O)c2ccc(Br)o2)cc1	p53ts 39C kill inconclusive
COc1ccc2oc(-c3ccc(O)cc3)cc(=O)c2c1	p53ts 39C kill 7.9µM, p53ts 32C tox 5µM
Cc1ccc(C(c2sc3nc(-c4ccco4)nn3c2O)N2CCCCC2)cc1 (stereo not drawn)	none
O=C(Nc1ccccc1C(F)(F)F)c1cc2ccccn2n1	p53ts 39C kill 7.9µM, p53ts 32C tox 10µM
Cc1ccccc1-c1nnc(CN2CCN(c3cc(Cl)ccc3C)CC2)o1	none
CCC(=O)[C@]12O[C@@]3(C4C(=O)OCCC41)N(CC)C(C)=C(C(=O)OC)C(c1ccccc1)N3C2=O (stereo partly drawn)	none (no result: Imprint erasure, IkB signaling)
CCCCn1c(NC(=O)c2ccc(F)cc2)c(C#N)c2nc3ccccc3nc21	IkB signaling inconclusive
COc1ccc(CCNC(=O)c2cc(C)nc3c2c(C)nn3-c2ccccc2)cc1OC	none
CCOc1ccc(-n2c(SCC(=O)N3CCCCCC3)nc3c([nH]c4ccccc43)c2=O)cc1	none
COc1ccc2[nH]cc(CCNc3ccnc(-c4ccccc4C)n3)c2c1	none
COc1cccc(C(=O)N2c3nc(-c4ccco4)nn3C3(CCCCC3)[C@@H]3CCCC[C@@H]32)c1	IkB signaling inconclusive
CC(C)=CCC/C(C)=C/CO/N=C1/[C@H]2O[C@@H]2[C@@H](O)[C@H]2[C@H]1CCn1c(=O)n(Cc3cc4c(cc3Cl)OCO4)c(=O)n12	none (no result: Imprint erasure, IkB signaling)
CC(=O)c1ccc(NC(=O)c2nn(C)c3c2COc2ccccc2-3)cc1	IkB signaling inconclusive
Cc1nn(CCCC(=O)NCCc2ccc(Cl)cc2)c(=O)c2c1sc1ccccc12	p53ts 39C kill 20µM, p53ts 32C tox inconclusive
Cc1ccc(NC(=O)CSc2ncc(-c3ccccc3)[nH]2)cc1	IkB signaling inconclusive
O=C1c2ccccc2NC(c2ccc3c(c2)OCCO3)N1c1ccc2c(c1)OCCO2 (stereo not drawn)	p53ts 39C kill 5µM, p53ts 32C tox 6.3µM
NCCCCCCNS(=O)(=O)c1cccc2c(Cl)cccc12	Imprint erasure inconclusive, p53ts 39C kill 32µM, IkB signaling inconclusive
COc1ccc(CCNC(=O)CCCn2c(=O)c3ccccc3n(CC(=O)Nc3cc(Cl)ccc3C)c2=O)cc1OC	p53ts 39C kill 13µM, p53ts 32C tox inconclusive
Cc1ccc(C(=O)Nc2cccc(C(=O)O)c2)cc1S(=O)(=O)N1CCCC1	p53ts 39C kill 6.31µM, p53ts 32C tox 12.6µM
CCOC(=O)c1c(S(=O)(=O)NCC(=O)Nc2ccc(C)c(N(C)C)c2)c(C)n(C)c1C	none
C#CCCCO/N=C1/C[C@@H](O)[C@@H](O)[C@@H]2[C@@H]3C(=O)N(CCC(=O)OCC)C(=O)[C@H]3CC[C@H]12	none (no result: Imprint erasure, IkB signaling)
COc1ccccc1NC(=O)C1=C(C)Nc2c(C(=O)Nc3ccc(F)cc3)cnn2C1c1ccc(Cl)cc1 (stereo not drawn)	IkB signaling inconclusive
Nn1c(COc2ccccc2)nnc1SC(F)F	Imprint erasure 4µM
Cn1nc(C(=O)N2CCN(c3ccc(F)cc3)CC2)c2c1-c1ccccc1SC2	p53ts 39C kill 20µM, p53ts 32C tox inconclusive
O=C(NC1CC1)c1cccc(Nc2ccc(-c3ccc4c(c3)OCCO4)nn2)c1	p53ts 39C kill 10µM, p53ts 32C tox 20µM, IkB signaling inconclusive (no result: Imprint erasure)
CCCCN1C(=O)/C(=C2\SC(N3CCCCC3)=NC2=O)c2ccccc21	p53ts 39C kill 15.8µM, p53ts 32C tox 12.6µM, IkB signaling inconclusive
CCN(CC)S(=O)(=O)c1nnc(NC(=O)COc2ccccc2)s1	none
NC(=S)NCCC[C@@H](N)C(=O)O	none (no result: Imprint erasure)
O=C(Nc1cccc(Br)c1)c1cc(-c2ccc3c(c2)OCCO3)on1	p53ts 39C kill inconclusive, p53ts 32C tox inconclusive, IkB signaling inconclusive
O=C(Nc1ccccc1)c1nc[nH]c1C(=O)O	none
COc1cccc(C=NC=Nc2cccc(OC)c2)c1	none
COc1ccc(Cn2c(-c3ccc(OC)cc3)nc3ccccc32)cc1	none (no result: Imprint erasure, IkB signaling)
CCCCc1c2ccccc2nc2[nH]c3ccccc3c12	none (no result: IkB signaling)
Cc1ncc(CO)c2c1Oc1nc(-c3ccccc3Cl)nc(SCc3ccccc3F)c1C2	none
CCSc1nnc(NC(=O)c2cnccn2)s1	none
c1ccc(N2CCN(c3nc4cc5c(cc4s3)OCO5)CC2)cc1	none
COc1cccc(NS(=O)(=O)c2cn(C)c(=O)n(C)c2=O)c1	p53ts 39C kill 13µM, p53ts 32C tox 7.9µM
COc1cccc(-n2c(=O)c3sc4ccccc4c3n(CC(=O)Nc3ccccc3OC)c2=O)c1	p53ts 39C kill 10µM
C=Cc1ccc(Cn2c(C(=O)O)c(CNCc3cc(OC)ccc3OC)c3ccc(C)cc32)cc1	p53ts 39C kill 12.6µM, p53ts 32C tox inconclusive, IkB signaling inconclusive
Cc1cccc2c1-c1sc(C(=O)N3CCN(c4cccc(Cl)c4)CC3)cc1CO2	IkB signaling inconclusive
Cc1c(C(=O)O)cnc2cc(-c3ccc(Cl)cc3)nn12	p53ts 39C kill inconclusive, p53ts 32C tox 10µM, IkB signaling inconclusive
CC(=O)c1c(C)[nH]c(C(=O)Nc2ccc(C)cn2)c1C	p53ts 39C kill 5µM, p53ts 32C tox 2.5µM
Nc1nc2ccc(N3CCOCC3)cc2s1	p53ts 39C kill 4µM, p53ts 32C tox 4µM
